The values that follow come from PubChem BioAssay AID686978 (National Center for Advancing Translational Sciences (NCATS), 2013).

SMILES strings stand for the structures. Several values for one entry are separate records, joined by “and”; a condition that tells them apart may be missing. Equal entries are not always repeated. Hit rate of the full screen: of about 420,000 compounds, about 64,000 (15%) were called active. Inconclusive results (about 27%) are left out. Calls follow the shape of the dose curve; as a rule, active = well fitted inhibition curve with a large enough effect; inconclusive = small, poorly fitted or top-dose-only effect; inactive = flat fitted curve, though single readings scatter. Only a sample is shown. A call without a number means that no potency is given here.
Potency is read from the fitted curve at half-maximal effect.

The experiment in a line: qHTS for Inhibitors of human tyrosyl-DNA phosphodiesterase 1 (TDP1): qHTS in cells in absence of CPT. Also: nearly all actives have a fitted effect of over 55% in size. The conditions noted are these: DT40 Tdp1-/- hTDP1 cells, no CPT, ATP luminescence, 48 h; activity change, negative = growth inhibition: at 46.2 µM (top of the series). Summed up:
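Stably hTDP1-transfected Tdp1-null chicken DT40 cells were treated with library compounds minus camptothecin and grown for at least 48 hr at 37 °C, after which cellular ATP was quantified by luminescence.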
Regarding `COC(=O)C1=C(O)/C(=C/c2ccc(OCC(=O)Nc3ccccc3)cc2)N=C1C`, the Potency entry is “inactive”.
On to `CCCCCc1ccc(-c2ccc(C(=O)O)cc2)nc1`, for which the Potency result is “inactive”.
`O=c1c(CCc2ccccc2)nc2cncnc2n1C1CC1`: the Potency result is “inactive”.
For `Cc1c(NC(=O)c2cccnc2)c(=O)n(-c2ccccc2)n1C`, the Potency result was “inactive”.
Regarding `Cc1ccc(CN2CCN(/N=C/c3ccco3)CC2)c(C)c1`, the Potency result was “inactive”.
The result for `COC(=O)c1ccc(CSc2nnc(NC(C)C)s2)cc1` reads “inactive”; that for `CC(C)(C)OC(=O)N1CCN(C(=O)c2[nH]c(C(F)(F)F)nc2-c2ccccc2)CC1`, “inactive”; that for `COc1ccc(C(=O)Nc2ccc(N3CCC(C)CC3)cc2)cc1Br`, “inactive”.
`CC(=O)Nc1ccc(Nc2c3ccccc3nc3ccccc23)cc1`: the Potency was 0.0082 µM (active).
The result for `O=C(COC(=O)Cc1ccc(Br)cc1)Nc1c(F)c(F)c(F)c(F)c1F` reads “inactive”; that for `CSc1ccccc1NC(=O)c1cc(Cl)sc1Cl`, “inactive”.
The result for `O=C(CSc1ccccc1)Nc1nnc(/C=C/c2ccccc2)s1` reads “inactive”; that for `CC1(C)CC(=O)C=C(c2cccc3c2Oc2ccccc2S3)C1`, “inactive”; that for `CC(=O)NCCc1ccc(S(=O)(=O)N(C)C2CCS(=O)(=O)C2)cc1` (stereo not given), “inactive”.
As for `COc1ccc(OCC(=O)NCCS(=O)(=O)N2CCN(c3ccc(F)cc3)CC2)cc1`, the Potency entry was “inactive”.
Regarding `CC1(c2nnc(-c3ccncc3)o2)CC(c2cccnc2)=NO1` (stereo not given), the Potency result was “inactive”.
The result for `Cc1cccc(NC(=O)C2CCN(S(=O)(=O)c3c(C)noc3/C=C/c3ccco3)CC2)c1` reads 20.6 µM (active).
Turning to `O=c1[nH]snc1-c1c(Cl)cccc1Cl`, the Potency entry was “inactive”.
Regarding `CSc1ccccc1OCc1cc(C(=O)N(C)CCc2c(C)n[nH]c2C)no1`, the Potency entry is “inactive”.
The result for `O=C(Nc1nnc(C2CC2)s1)c1ccccn1` reads 16.4 µM (active); that for `CCN1CCc2nc(NC(=O)c3cc(F)c(F)cc3Cl)sc2C1`, “inactive”; that for `CCc1ccc(N(CC(=O)NCc2cccnc2)S(=O)(=O)c2ccccc2)cc1`, “inactive”.
The result for `CCCN(CCC)CCCNC(=O)Cn1cc2c(n1)-c1c(oc(C(=O)N3CCCC3)c1C)CC2` reads “inactive”.
The result for `CC(NC(=O)CCc1cn(Cc2ccccc2Cl)c2ccccc12)c1ccccc1` (stereo not given) reads 23.1 µM (active); that for `CN1C(=O)/C(=N/OC(=O)c2ccccc2Br)c2ccccc21`, “inactive”.
Turning to `Cc1ccc(S(=O)(=O)N2CCN=C2SCc2c(F)cccc2Cl)cc1`, the Potency is 11.6 µM (active).
Regarding `CCOC(=O)c1ccc(NC(=O)CCn2c(=O)oc3ccccc32)cc1`, the Potency entry was “inactive”.
Then `COc1ccc(OC)c(-n2c(=S)[nH]c3cc(C(=O)N4CCCCC4)ccc3c2=O)c1`, with “inactive”; and `CC(C)C1C(=O)N(Cc2cn(CCC3OCCO3)nn2)CCS(=O)(=O)N1Cc1ccc(-c2ccccc2C(F)(F)F)cc1` (stereo not given), with 25.9 µM (active).
Then `O=c1c(-c2ccc(F)cc2)nc2cncnc2n1-c1ccccc1`, with “inactive”.
`CC(CO)N1CCS(=O)(=O)CC1` (stereo not given): the Potency result is “inactive”.
In the case of `Cc1ccc(F)c(S(=O)(=O)NC(=O)C2(C)CCN2C(=O)CCc2cccs2)c1` (stereo not given), the Potency result was “inactive”.
In the case of `COc1cccc(CC2(CO)CCCN(Cc3nc(-c4cccs4)oc3C)C2)c1` (stereo not given), the Potency is 20.6 µM (active).
The result for `Cc1ccn2c(=O)nc(SCC(=O)NCc3ccc(F)cc3)nc2c1` reads “inactive”; that for `CC1CCCC(NC(=O)CSc2nccn2C)C1C` (stereo not given), “inactive”; that for `O=C(c1ccccc1)c1cccn1CC(=O)N1CCN(c2ccc(F)cc2)CC1`, “inactive”.
The result for `CCN(CC)c1ccc([N+](=O)[O-])cc1C(=O)O` reads “inactive”.
As to `O=C(CSCc1c(F)cccc1Cl)NCC1CCCO1` (stereo not given), the Potency result is “inactive”.
As to `CC(=O)Nc1ccc(Sc2ccccc2C(=O)N2CCCC2)cn1`, the Potency entry was “inactive”.
The result for `Cc1ccc(S(=O)(=O)N(C)CC(=O)OCC(=O)N2CC(=O)Nc3ccccc32)cc1` reads “inactive”; that for `COc1cc(OC)c(NC(=O)c2ccc(Br)o2)cc1Cl`, “inactive”.
Then `O=C(O)c1ccc(Cn2c(=S)[nH]c3cc(Cl)ccc3c2=O)cc1`, with “inactive”; and `CCN(CC)c1cc(NC2CCCCC2)c2c3c(onc13)-c1ccccc1C2=O`, with 18.4 µM (active); and `COC(=O)c1cc2n(n1)CCCNC2=O`, with “inactive”.
The result for `CCOC(=O)C(=O)C1C(=O)Nc2ccccc21` (stereo not given) reads “inactive”; that for `CC(=O)Nc1ccc(NC(=S)NC(=O)c2ccc([N+](=O)[O-])c(C)c2)cc1`, “inactive”.
For the molecule `CCOC(=O)/C(N=Nc1cc(C(=O)O)cc(C(=O)O)c1)=C(\O)CCl`, the Potency entry is “inactive”.
The result for `CC(C)OC(=O)c1cc(NC(=O)C2C3CCC(O3)C2C(=O)O)cc(C(=O)OC(C)C)c1` (stereo not given) reads “inactive”; that for `O=C1NC[C@H](CCCCN2C[C@H](Cc3ccccc3)N(Cc3ccccc3)C(=O)C2=O)N(CCc2ccc(O)cc2)C1=O`, “inactive”.
Then `O=C(NCc1ccncc1)C(=O)NCc1ccco1`, with “inactive”; and `COc1ccc(OC)c(S(=O)(=O)N2CCCC(C(=O)NCCc3ccccc3)C2)c1` (stereo not given), with “inactive”; and `COc1ccccc1N1CCN(C(=O)c2cc(=O)c3cc(C)cc(C)c3o2)CC1`, with 0.0082 µM (active).
The result for `Cc1cccc(-n2c(SCC(=O)Nc3cccc(S(=O)(=O)NC4=NCCCCC4)c3)nc3ccccc3c2=O)c1C` reads 16.4 µM (active).
For the molecule `Cc1ccc(S(=O)(=O)/N=C(\N)c2ccc(F)cc2)cc1`, the Potency result was “inactive”.
Consider `COCC(C)NC(=O)c1ccc(Cl)c(Cl)c1` (stereo not given), for which the Potency entry is “inactive”.
Then `CC(=O)Nc1ccc(NC(=O)CSc2ncnc3c2cnn3Cc2ccccc2)cc1`, with “inactive”; and `CCCCN1CC(COCc2ccccc2)OCCS1(=O)=O` (stereo not given), with “inactive”; and `Cn1c2c(c(=O)n(C)c1=O)C(c1cccc(F)c1)C(C#N)=C(N)O2` (stereo not given), with “inactive”.
Regarding `Cc1occc(=O)c1OCc1ccc(F)cc1`, the Potency entry is “inactive”.
The result for `O=C(Nc1ccccc1)OCc1cc(-c2ccc(Cl)cc2)on1` reads “inactive”.
With `C[C@@H]1CN([C@@H](C)CO)C(=O)CCCn2nncc2CO[C@H]1CN(C)C(=O)Nc1ccc(C(F)(F)F)cc1`, the Potency entry was “inactive”.
`NC(=O)Cn1nc([N+](=O)[O-])nc1Oc1ccc(Br)cc1`: the Potency result is “inactive”.
In the case of `COc1cc2c(cc1OC)C(Nc1ccc(S(N)(=O)=O)cc1)=NC(C)(C)C2`, the Potency result was “inactive”.
With `O=C(Nc1cccc(Br)c1)c1ccc2snnc2c1`, the Potency entry is “inactive”.
Consider `Cc1nnc(C(=O)NC(C)(C)c2nc(C(=O)NCc3ccc(F)cc3)c(O)c(=O)n2C)o1`, for which the Potency result is “inactive”.
The result for `CCN(C(=O)COC(=O)Cc1c(F)cccc1Cl)c1c(N)n(Cc2ccccc2)c(=O)[nH]c1=O` reads “inactive”; that for `COc1cc(C(C)=O)ccc1OC(=O)CN1C(=O)c2ccccc2C1=O`, “inactive”; that for `OC(COc1ccc2ccccc2c1)CN1CCOCC1` (stereo not given), “inactive”.
Consider `COC(=O)c1c(NC(=O)c2c(Cl)cnn2C)sc(C)c1C`, for which the Potency entry is “inactive”.
Then `Cc1nnc(SCc2cccc(Cl)c2)n(N)c1=O`, with “inactive”; and `Cc1cc(-n2nc(C)cc2C)n2nc(C)c(-c3ccccc3)c2n1`, with “inactive”.
The result for `O=C(CSc1ccccn1)N1CCN(S(=O)(=O)c2ccc(Cl)cc2)CC1` reads “inactive”.
The result for `CCOC(=O)c1cccc(NC(=O)C(Cc2ccccc2)NS(=O)(=O)c2cccc3nsnc23)c1` (stereo not given) reads 23.1 µM (active).
Consider `COc1ccc(CNS(=O)(=O)c2ccc(-c3cnc(C4CC4)o3)cc2)cc1`, for which the Potency was 13 µM (active).
The result for `Cc1[nH]c2c(C(=O)N3CCCC(CCC(=O)NCc4ccccc4F)C3)cccc2c1C` (stereo not given) reads 20.6 µM (active).
Then `COc1ccc(C(=S)Nc2ccccc2)cc1`, with “inactive”.
Consider `O=C(c1cccc(Br)c1)N1CCN(C2=NS(=O)(=O)c3ccccc32)CC1`, for which the Potency entry was “inactive”.
Turning to `CC(=O)N=c1ncn(CC(COC(C)=O)OC(C)=O)c2nc[nH]c12` (stereo not given), the Potency entry was “inactive”.
Then `CCOc1ccc(OCC)c(-c2c(=O)n(OCc3ccc(Cl)cc3)c3ccccc3[n+]2[O-])c1`, with 8.2 µM (active); and `COC(=O)C1(C)NC(c2ccccc2OC)C2C(=O)N(c3ccccc3)C(=O)C21` (stereo not given), with “inactive”; and `CCOC(=O)c1ccc(-c2ccc(/C=C(\C#N)C(=O)Nc3ccc(OCC)cc3)o2)cc1`, with “inactive”.
On to `Cc1ccccc1C(=O)NCCN=C1NS(=O)(=O)c2ccccc21`, for which the Potency entry was “inactive”.
Then `Cc1ccc(NC(=O)CN2CCc3ccccc3C2)cc1`, with “inactive”; and `O=C(CCn1ccc([N+](=O)[O-])n1)Nc1nccs1`, with “inactive”.
Then `c1ccc(-c2nnc3n2NC(c2ccc4c(c2)OCO4)S3)cc1` (stereo not given), with “inactive”.
Turning to `COc1cc(C(=O)Nc2cc(C(F)(F)F)ccc2N2CCOCC2)ccc1O`, the Potency entry was “inactive”.
The result for `COc1ccc(NC(=O)CS(=O)(=O)c2ccccc2)cc1` reads “inactive”.
Regarding `Cc1cccnc1C(NC(=O)C1CCN(Cc2ccc(Cl)c(Cl)c2)CC1)c1ccc(Cl)cc1` (stereo not given), the Potency is 4.61 µM (active).
The result for `CC(OC(=O)CNC(=O)c1cccc(F)c1)C(=O)NC1CCCCC1C` (stereo not given) reads “inactive”.
Take `COC(=O)C1=C(Nc2ccc(OC)cc2)C=C(C)C(C(=O)OC)C1c1ccc(C)cc1` (stereo not given): the Potency was 16.4 µM (active).
The result for `C/C(CC(=O)Nc1cccc(F)c1)=N\NC(=O)C(=O)NC1CCCCC1` reads “inactive”.
Take `CCn1c(C)c(C)c2cc(C(=O)N3CCN(c4cccc(C)c4C)CC3)ccc21`: the Potency was 23.1 µM (active) and 20.6 µM (active).
Then `CCOc1ccc2[nH]c(C(=O)N/N=C/c3cccc(OC)c3OC)cc2c1`, with 16.4 µM (active); and `CC(CCO)Nc1nc2c([nH]1)c(=O)n(C)c(=O)n2C` (stereo not given), with “inactive”; and `CCOC(=O)N1CCN(S(=O)(=O)c2ccc(OC)cc2)CC1`, with “inactive”.
The result for `C=CCNc1nnc(SCC(=O)N2CCCCC2)c2ccccc12` reads “inactive”; that for `Cc1ccc(O)c(NC(=O)c2cc(-c3ccc(F)cc3)no2)c1`, “inactive”; that for `CSc1ccc(S(=O)(=O)NCC(=O)OCC(=O)NC2(C#N)CCCCC2)cc1[N+](=O)[O-]`, “inactive”.
`CC/C(O)=N\S(=O)(=O)c1ccc(N=NN(C)C)cc1`: the Potency result was “inactive”.
The result for `Cc1ccc(CCNC(=O)c2nnc(Cc3cccc(F)c3)o2)cc1` reads “inactive”.
As for `COc1ccc(Cn2c(=O)oc3ccccc32)cc1`, the Potency result was “inactive”.
Then `CC(C)N(Cc1nnc(-c2ccc(Cl)cc2)o1)C(=O)C1=COCCO1`, with “inactive”; and `Cc1c(C=O)c2ccccc2n1CC(=O)O`, with “inactive”.
In the case of `O=C(NCc1ccco1)C(c1ccncc1)N(C(=O)Cn1nnc2ccccc21)c1ccccc1` (stereo not given), the Potency result was “inactive”.
Then `COc1ccc(OC)c(CNC(=O)Cn2nc(C)c3c(C)n(-c4ccc(C)cc4)nc3c2=O)c1`, with 16.4 µM (active); and `CC(=O)Nc1cc(C(=O)N2CCc3c(Cl)cccc3C2)cc2ncn(CCc3ccccn3)c12`, with “inactive”; and `O=C(NCc1ccc2c(c1)OCO2)C12CC3CC(CC(C3)C1)C2`, with “inactive”.
In the case of `Cc1cc2c(cc1C)NC(c1ccccn1)C1=C(CC(C)(C)CC1=O)N2` (stereo not given), the Potency entry is “inactive”.
Consider `CCOC(=O)c1[nH]cnc1C(=O)NC1CCCCC1`, for which the Potency result is “inactive”.
On to `COc1ccc(N2C(=O)CC(Sc3n[nH]c(-c4ccc(C)cc4)n3)C2=O)cc1` (stereo not given), for which the Potency is 10.3 µM (active).
